Source: PubChem BioAssay (NCI)
About 83,000 compounds went through this panel and 20% of them were active in at least one assay; those are over-represented in the sample as a whole.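 Compound tested at a single concentration for 48 hours in 96-well plates; a percent growth value below 10 was scored as active.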 Active and inactive are the calls of the source.

Legend:
Assay in all cases: NCI-60 one-dose screen, 48 h (100 = growth as untreated, 0 = no growth, -100 = all killed)
Conditions in all cases: 10 µM unless noted
HCT-15 colon = system: HCT-15 colon
HT29 colon = system: HT29 colon
SNB-75 CNS = system: SNB-75 CNS
SNB-19 CNS = system: SNB-19 CNS
U251 CNS = system: U251 CNS
PC-3 prostate = system: PC-3 prostate
SK-MEL-5 melanoma = system: SK-MEL-5 melanoma
UACC-62 melanoma = system: UACC-62 melanoma
LOX IMVI melanoma = system: LOX IMVI melanoma
SK-MEL-28 melanoma = system: SK-MEL-28 melanoma

Measured: growth

ClC1=C(Cl)C(Cl)(C2(Cl)C(Cl)=C(Cl)C(Cl)=C2Cl)C(Cl)=C1Cl
active: HCT-15 colon -41.9% | HT29 colon -64.2% | U251 CNS -11.3% | PC-3 prostate -8.81% | SK-MEL-5 melanoma -21.8% | UACC-62 melanoma -18.6% | LOX IMVI melanoma -85.5% | SK-MEL-28 melanoma -18.1%
inactive: SNB-75 CNS 62% | SNB-19 CNS 10.5%

COc1cc2c(cc1OCc1ccccc1)C(CC(C)C)=[N+](C)CC2
inactive: HCT-15 colon 99.4% | HT29 colon 63.3% | SNB-75 CNS 64.9% | SNB-19 CNS 69% | U251 CNS 49.1% | PC-3 prostate 62.8% | SK-MEL-5 melanoma 75.9% | UACC-62 melanoma 81.9% | LOX IMVI melanoma 91.1% | SK-MEL-28 melanoma 95.1%

CN1C(=O)C(=Cc2cn(Cc3ccccc3)c3ccccc23)C(=O)N(C)C1=O
inactive: HCT-15 colon 93% | HT29 colon 89.5% | SNB-75 CNS 60.1% | SNB-19 CNS 90% | U251 CNS 82.8% | PC-3 prostate 84.8% | SK-MEL-5 melanoma 63.4% | UACC-62 melanoma 34% | LOX IMVI melanoma 82.6% | SK-MEL-28 melanoma 99.3%

CC(=O)OC1CCC2C3CCC4=C/C(=N/OC(=O)c5ccc(N(CCCl)CCCl)cc5)CCC4(C)C3CC(C)C12 (stereo not given)
inactive: HCT-15 colon 71.6% | HT29 colon 46.8% | SNB-75 CNS 70.5% | SNB-19 CNS 62.9% | U251 CNS 59.3% | PC-3 prostate 77.1% | SK-MEL-5 melanoma 67.5% | UACC-62 melanoma 72.5% | LOX IMVI melanoma 15.5% | SK-MEL-28 melanoma 108%

CC[CH2][Sn]([Cl])([Cl])[CH2]CC
inactive: HCT-15 colon 83.1% | HT29 colon 103% | SNB-75 CNS 55.9% | SNB-19 CNS 88.9% | U251 CNS 39.2% | PC-3 prostate 103% | SK-MEL-5 melanoma 86.4% | UACC-62 melanoma 60% | LOX IMVI melanoma 27.6% | SK-MEL-28 melanoma 69.2%

C[C@@]1(CCCCCCCCCc2ccc(O)cc2)C[C@]2(C)OC(=O)C[C@@H]2OO1
inactive: HCT-15 colon 83.7% | HT29 colon 102% | SNB-75 CNS 95% | SNB-19 CNS 96.6% | U251 CNS 92.8% | PC-3 prostate 61.7% | SK-MEL-5 melanoma 105% | UACC-62 melanoma 95.2% | SK-MEL-28 melanoma 99.5%
active: LOX IMVI melanoma -81.2%

CCn1nccc1NC(=O)C(=O)c1cn(Cc2ccc(F)cc2)c2cccc(OC)c12
inactive: HCT-15 colon 91.8% | HT29 colon 112% | SNB-75 CNS 91% | SNB-19 CNS 90.9% | U251 CNS 92.1% | PC-3 prostate 90.6% | SK-MEL-5 melanoma 87.3% | UACC-62 melanoma 78.4% | LOX IMVI melanoma 84.2% | SK-MEL-28 melanoma 107%

Nc1ccc2c(c1)Cc1cc(Br)ccc1-2
inactive: HCT-15 colon 101% | HT29 colon 119% | SNB-75 CNS 76.6% | SNB-19 CNS 101% | U251 CNS 104% | PC-3 prostate 89.6% | SK-MEL-5 melanoma 104% | UACC-62 melanoma 88.8% | LOX IMVI melanoma 94.2% | SK-MEL-28 melanoma 116%

O=C([O][Hg][c]1ccccc1)c1ccccc1
active: HCT-15 colon -62.7% | HT29 colon -14.8% | SNB-75 CNS -4.27% | U251 CNS -31.9% | SK-MEL-5 melanoma 5.37% | UACC-62 melanoma -42.3% | LOX IMVI melanoma -80.3% | SK-MEL-28 melanoma -61.1%
inactive: SNB-19 CNS 56.8% | PC-3 prostate 35.4%

COc1cc(/C=N/C2=C(C#N)C(c3ccco3)c3c(c4cc(C)ccc4oc3=O)O2)cc(OC)c1OC (stereo not given)
inactive: HCT-15 colon 91.8% | HT29 colon 109% | SNB-75 CNS 82.7% | SNB-19 CNS 98.2% | U251 CNS 96.6% | PC-3 prostate 89.9% | SK-MEL-5 melanoma 93.5% | UACC-62 melanoma 55.6% | LOX IMVI melanoma 88.5% | SK-MEL-28 melanoma 81.7%

CC(=O)OCc1cc[c]([Hg][Cl])o1
active: HCT-15 colon 5.8% | U251 CNS 7.54% | LOX IMVI melanoma -50.5%
inactive: HT29 colon 46% | SNB-75 CNS 42.7% | SNB-19 CNS 45.2% | PC-3 prostate 43.8% | SK-MEL-5 melanoma 42.6% | UACC-62 melanoma 47.8% | SK-MEL-28 melanoma 12.3%

O=[N+]([O-])/C=C\c1ccc(Cl)c(Cl)c1
inactive: HCT-15 colon 26.1% | SNB-75 CNS 42% | SNB-19 CNS 61.5% | U251 CNS 19.3% | PC-3 prostate 70.1% | SK-MEL-5 melanoma 56.3% | UACC-62 melanoma 58.9% | SK-MEL-28 melanoma 89.7%
active: HT29 colon -40.4% | LOX IMVI melanoma -30.7%

CCCCCSC1C2C(=O)C(Br)=CC13CCNc1c(O)c4c5c(c13)=[N+]2CCC=5C=N4 (stereo not given)
active: HCT-15 colon -47.6% | HT29 colon -31.8% | SNB-75 CNS -88.8% | SNB-19 CNS -65.5% | U251 CNS -73.3% | PC-3 prostate -0.922% | SK-MEL-5 melanoma -95.2% | UACC-62 melanoma -51.2% | LOX IMVI melanoma -71% | SK-MEL-28 melanoma -18.2%

CC(C)(N)Cc1ccccc1
inactive: HCT-15 colon 105% | HT29 colon 97.2% | SNB-75 CNS 103% | SNB-19 CNS 108% | U251 CNS 105% | PC-3 prostate 88.9% | SK-MEL-5 melanoma 116% | UACC-62 melanoma 107% | LOX IMVI melanoma 103% | SK-MEL-28 melanoma 116%

CC(CO)NC1CCCCC1 (stereo not given)
inactive: HCT-15 colon 100% | HT29 colon 117% | SNB-75 CNS 86.9% | SNB-19 CNS 102% | U251 CNS 98.9% | PC-3 prostate 105% | SK-MEL-5 melanoma 104% | UACC-62 melanoma 104% | LOX IMVI melanoma 94.3% | SK-MEL-28 melanoma 114%

C#Cc1ccc2c(c1)C(c1ccccc1F)=NCC(=O)N2C
inactive: HCT-15 colon 28% | HT29 colon 15.7% | SNB-75 CNS 51.7% | SNB-19 CNS 49% | U251 CNS 39.7% | PC-3 prostate 55.8% | SK-MEL-5 melanoma 29.9% | UACC-62 melanoma 31.3% | LOX IMVI melanoma 47.5% | SK-MEL-28 melanoma 63.8%

CC(=O)O[C@H](C[C@H](C(C)C)N(C)C(=O)[C@@H](NC(=O)[C@H]1CCCCN1C)C(C)C)c1nc(C(=O)NC2CCC(C(=O)O)CC2)cs1 (stereo not given in full)
inactive: HCT-15 colon 70.6% | HT29 colon 17.7% | SNB-19 CNS 40.9% | U251 CNS 33.2% | PC-3 prostate 48.5% | SK-MEL-5 melanoma 49.8% | UACC-62 melanoma 28% | LOX IMVI melanoma 35.5% | SK-MEL-28 melanoma 71.4%
active: SNB-75 CNS -1.9%

CC(=O)OC[C@]1(C)C=C2C(=O)[C@](C)(O)C3(CC3)C(C)=C2[C@H]1O
active: HCT-15 colon -8.75% | HT29 colon -12% | SNB-75 CNS -91.5% | SNB-19 CNS -16.5% | U251 CNS 1.39% | PC-3 prostate -15.6% | SK-MEL-5 melanoma -62% | UACC-62 melanoma -84.4% | LOX IMVI melanoma -30.3% | SK-MEL-28 melanoma -56%

CC1(C)N=C(N)N=C(N)N1c1ccc(OCCCNC(=O)Nc2ccc(S(=O)(=O)F)cc2)c(Cl)c1
inactive: HCT-15 colon 41.5% | SNB-75 CNS 57.6% | SNB-19 CNS 28.6% | U251 CNS 24.5% | PC-3 prostate 12.7% | SK-MEL-5 melanoma 29% | UACC-62 melanoma 23.7% | LOX IMVI melanoma 16.2% | SK-MEL-28 melanoma 54.2%
active: HT29 colon 8%

COC(=O)[C@H](Cc1ccccc1)NNC(=O)c1csc([C@@H](C[C@H](C(C)C)N(C)C(=O)[C@@H](NC(=O)[C@H]2CCCCN2C)C2CC2)OC(C)=O)n1
active: HT29 colon 4.57% | U251 CNS 4.68% | SK-MEL-5 melanoma -42.3%
inactive: HCT-15 colon 13.9% | SNB-75 CNS 49.2% | SNB-19 CNS 65.2% | PC-3 prostate 13.9% | UACC-62 melanoma 33.7% | LOX IMVI melanoma 13.6% | SK-MEL-28 melanoma 48.3%

CN1C(=O)C23CC4(C56CC78SSC(CO)(C(=O)N7C5Nc5ccccc56)N(C)C8=O)c5ccccc5NC4N2C(=O)C1(CO)SS3 (stereo not given)
active: HCT-15 colon -82.3% | HT29 colon -77.3% | SNB-75 CNS -100% | SNB-19 CNS -98.3% | U251 CNS -100% | PC-3 prostate -99.5% | SK-MEL-5 melanoma -95% | UACC-62 melanoma -95.6% | LOX IMVI melanoma -93.6% | SK-MEL-28 melanoma -90.6%

C[C@]12CCc3nc(Nc4ccccc4F)sc3C1=CC[C@@H]1[C@@H]2CC[C@]2(C)C(=O)CC[C@@H]12
inactive: HCT-15 colon 29.3% | HT29 colon 19.1% | SNB-75 CNS 87.3% | SNB-19 CNS 85.1% | U251 CNS 54.3% | PC-3 prostate 54.9% | SK-MEL-5 melanoma 81.9% | UACC-62 melanoma 85.8% | LOX IMVI melanoma 14.5% | SK-MEL-28 melanoma 77%

CC(=O)Oc1ccccc1C(=O)NCCC[Se]C#N
active: HCT-15 colon -30.6% | SNB-75 CNS -35.1% | SNB-19 CNS -70.3% | U251 CNS -62.1% | LOX IMVI melanoma -49% | SK-MEL-28 melanoma 7.94%
inactive: HT29 colon 91.1% | PC-3 prostate 20.6% | SK-MEL-5 melanoma 35.4% | UACC-62 melanoma 71.3%

COc1cccc2c1c(C(=O)C(=O)Nc1ccn[nH]1)cn2Cc1ccc(F)cc1
inactive: HCT-15 colon 106% | HT29 colon 105% | SNB-75 CNS 90.1% | SNB-19 CNS 107% | U251 CNS 103% | PC-3 prostate 98.3% | SK-MEL-5 melanoma 106% | UACC-62 melanoma 92.1% | LOX IMVI melanoma 103% | SK-MEL-28 melanoma 110%

CC1(C)CN1P(=O)(N1CC1(C)C)N1CC1(C)C (stereo not given)
inactive: HCT-15 colon 112% | HT29 colon 120% | SNB-75 CNS 72.7% | SNB-19 CNS 105% | U251 CNS 98.2% | PC-3 prostate 99.1% | SK-MEL-5 melanoma 117% | UACC-62 melanoma 98% | LOX IMVI melanoma 103% | SK-MEL-28 melanoma 99.5%

O=C1NC(=O)C(=Cc2ccc(OCCCCC3CCCCC3)c(Cl)c2)C(=O)N1
inactive: HCT-15 colon 98.5% | HT29 colon 92.3% | SNB-75 CNS 96.2% | SNB-19 CNS 100% | U251 CNS 81.7% | PC-3 prostate 88.4% | SK-MEL-5 melanoma 98.3% | UACC-62 melanoma 98.3% | LOX IMVI melanoma 56.1% | SK-MEL-28 melanoma 111%
